Data published in PubChem BioAssay (NCATS).
Results filed as inconclusive are left out. Activity calls are given as the source filed them. Calls follow the shape of the dose curve; as a rule, active = well fitted inhibition curve with a large enough effect; inconclusive = small, poorly fitted or top-dose-only effect; inactive = flat fitted curve, though single readings scatter.

System: CRL-7250
Experiment: Cytotoxic Profiling of Annotated Libraries Using Quantitative High-Throughput Screening (AID 1296008); also: nearly all actives have a fitted effect of over 60% in size
Conditions: Five cell lines viability, CellTiter-Glo ATP luminescence, 48-72 h; max response: hits give low values
Procedure, shortened: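 Compounds were pin-transferred onto cells and incubated 48 or 72 hr at 37 degree Celsius, 95% humidity. CellTiter-Glo was added, plates sat 10 min at room temperature, then ATP-coupled luminescence was imaged as the viability read-out.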
% is scaled to controls: 0 for no effect and ±100 for the full control effect.

With `CCO[C@H](Cc1ccc(OCCc2ccc(OS(C)(=O)=O)cc2)cc1)C(=O)O` as the compound, how does the max response read?
Its max response is -4.09% (inactive).

Which max response does the source give for `C#Cc1ccc(-c2ccccc2F)cc1` here?
The max response was -10.3% (inactive).

`Cc1c(F)cc2c(=O)c(C(=O)O)cn3c2c1CCC3C` (stereo not drawn) was tested. Which max response did it give?
Its max response is -2.94% (inactive).

How did the outcome turn out when `O=C(O)Cn1c(=O)n(Cc2ccc(Br)cc2F)c(=O)c2ccc(Cl)cc21` was run?
The outcome was “inactive”.

With `CN(C)C(=O)CNC(=O)Cc1ccccc1` as the compound, how does the max response read?
The max response was -7.63% (inactive).

Which max response does the source give for `CCN(CC)C(=O)C1CN2CCc3cc(OC)c(OC)cc3C2CC1OC(C)=O` (stereo not drawn) here?
Its max response is -9.43% (inactive).

`CCOCCn1c(C2CCN(CCc3ccc(C(C)(C)C(=O)O)cc3)CC2)nc2ccccc21` was tested. Which max response did it give?
The max response was -0.215% (inactive).

`NCC[C@H](O)C(=O)N[C@@H]1C[C@H](N)[C@@H](O[C@H]2O[C@H](CN)[C@@H](O)[C@H](O)[C@@H]2O)[C@H](O)[C@@H]1O[C@H]1O[C@H](CO)[C@@H](O)[C@H](N)[C@@H]1O` was tested. Which max response did it give?
Its max response is -2.25% (inactive).

How did the max response turn out when `COc1ccccc1OCC1CNC(=O)O1` (stereo not drawn) was run?
Its max response is -7.57% (inactive).

For `NS(=O)(=O)c1cc2c(cc1Cl)CN(C1CCCCC1)C2=O`, which max response is on record?
Its max response is -6.27% (inactive).

How did the max response turn out when `CCc1cc(S(=O)(=O)O)c2cc(C(C)C)cccc1-2` was run?
Its max response is 4.56% (inactive).

With `CC(=O)Nc1c(I)c(NC(C)=O)c(I)c(C(=O)O)c1I` as the compound, how does the max response read?
The max response was 2.5% (inactive).

How did the max response turn out when `CC1(C)S[C@@H]2[C@H](NC(=O)C(c3ccccc3)S(=O)(=O)O)C(=O)N2[C@H]1C(=O)O` (stereo partly drawn) was run?
The max response was 1.53% (inactive).

For `CCC(=O)O[C@]1(C(=O)COC)[C@@H](C)C[C@H]2[C@@H]3CCC4=CC(=O)C=C[C@]4(C)C3(F)[C@@H](O)C[C@@]21C` (stereo partly drawn), which outcome is on record?
The outcome was “inactive”.

How did the max response turn out when `OCc1cccnc1` was run?
Its max response is -0.394% (inactive).

How did the max response turn out when `Cc1ccc(C(=O)C(=O)O)cc1C` was run?
The max response was -7.54% (inactive).

`CC(=O)OC[C@H]1O[C@@H](OC(C)=O)[C@H](OC(C)=O)[C@@H]1OC(C)=O` was tested. Which max response did it give?
Its max response is -4.36% (inactive).

For `CC1(C)O[C@@H]2C[C@H]3[C@@H]4C[C@H](F)C5=CC(=O)C=C[C@]5(C)[C@@]4(F)[C@@H](O)C[C@]3(C)[C@]2(C(=O)CO)O1`, which max response is on record?
The max response was -4.6% (inactive).

Which max response does the source give for `COc1cc(C=O)ccc1O` here?
Its max response is -1.68% (inactive).

Which max response does the source give for `Cc1ccccc1N1CCN(CCc2nnc3n2CCCC3)CC1` here?
Its max response is -7.88% (inactive).

For `Nc1ncnc2c1ncn2Cc1c(F)cccc1Cl`, which max response is on record?
The max response was -8.42% (inactive).

Which max response does the source give for `COc1cc(NS(=O)(=O)c2ccc(N)cc2)nc(C)n1` here?
Its max response is -6.73% (inactive).

For `O=C(O)[C@H](O)[C@@H](O)[C@H](O[C@@H]1O[C@H](CO)[C@H](O)[C@H](O)[C@H]1O)[C@H](O)CO`, which max response is on record?
Its max response is -2.55% (inactive).
